Among the data in the supplement of paper PMC5940239 are percent growth values, retold here.

Structures are written as SMILES.

For this assay, the system named is Madurella mycetomatis MM55. Description: percent growth relative to solvent control; higher = less inhibition, active = 20 or less. Particulars: 100 µM; 7 days.
`CC(=O)N1CCc2cc3nc(C)cc(C)c3cc21`: the percent growth is 84.2% (inactive). In the case of `CNC(=O)C1Cc2ccccc2N1C(=O)Cc1ccc(F)cc1` (stereo unspecified) it was 116% (inactive).

`COc1cc(NC(=O)Cc2nn(C)c(=O)c3ccccc23)ccc1Cl`: the percent growth was 116% (inactive). In the case of `CC(C)(C)c1cc(C(=O)Nc2cccnc2)cc(C(=O)Nc2cccnc2)c1` it was 153% (inactive); in that of `O=C(Nc1cccnc1)c1c(O)c2cccc3c2n(c1=O)CC3`, 85.3% (inactive). Regarding `CC(=O)NCC1CN(c2ccc(-c3ccc(CO)cc3)c(F)c2)C(=O)O1` (stereo unspecified), the percent growth was 112% (inactive). In the case of `Cc1cc(OCC(=O)Nc2ccc(C(C)C)cc2)n(C)c(=O)c1C#N` it was 96% (inactive); in that of `CS(=O)(=O)c1cccc(-c2cnc3[nH]cc(-c4ccc(CCC(=O)O)cc4)c3c2)c1`, 95.9% (inactive). In the case of `C[C@]1(O)C[C@@H](c2nc(-c3ccc4ccc(-c5ccccc5)nc4c3)c3c(N)nccn32)C1` it was 133% (inactive); in that of `Clc1ccc(CN2CCN(C3=NCCN3)CC2)cc1Cl`, 122% (inactive); in that of `Nc1ccc2ncnc(Nc3ccc(OCc4cccc(F)c4)c(Cl)c3)c2c1`, 92.1% (inactive). As for `CCN(CC)C(=O)N1CCN(C)CC1`, the figure is 89.3% (inactive).

Regarding `c1ccc(Oc2ccc(-c3cncc(-c4ccc5[nH]ccc5c4)n3)cc2)cc1`, the percent growth was 92.6% (inactive). As for `O=C(Nc1ccc2c(c1)B(O)OC2)c1ccccc1C(F)(F)F`, the figure is 150% (inactive); as for `COc1cccn2c(C(=O)N3CCCCC3)c(C(F)(F)F)nc12`, 85.7% (inactive). As for `FC(F)(F)c1cnc(Sc2nnc(-c3ccncc3)o2)c(Cl)c1`, the figure is 82.4% (inactive).
